Reference: PubChem BioAssay (NCI)
About 83,000 compounds went through this panel and 20% of them were active in at least one assay; those are over-represented in the sample as a whole.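 Negative percent growth values reflect cell death: -40 means 40% of the cells present at the start died, and -100 means all died.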 Activity calls are given as the source filed them. Rule for the calls: active = growth percent below 10; inactive = the rest.

Each compound was assayed on HL-60(TB) leukemia (assay: NCI-60 one-dose screen, 48 h (100 = growth as untreated, 0 = no growth, -100 = all killed)). Details: 10 µM unless noted.

| SMILES | growth |
| --- | --- |
| COc1cccc(NC(=O)c2c(-c3ccccc3)c(-c3ccccc3)n[nH]c2=O)c1 | 95.5% (inactive) |
| CCN(CC)c1ccc2cc(C(Nc3ccc(Cl)cc3)c3nnnn3C(C)(C)C)c(=O)oc2c1 (stereo unspecified) | 96% (inactive) |
| O=c1[nH]nc(-c2ccccc2)c2c(-c3ccccc3)onc12 | -34% (active) |
| CCCCN(CCCC)C(=O)[C@H](CC)[C@@H]1CC[C@@H](C)[C@@H]([C@H](C)[C@@H](O)[C@@H](C)C(=O)[C@H](CC)C2O[C@]3(C=C[C@@H](O)[C@]4(CC[C@@](C)([C@H]5CC[C@](O)(CC)[C@H](C)O5)O4)O3)[C@H](C)C[C@@H]2C)O1 (stereo partly specified) | -40.8% (active) |
| C=C1C(=O)O[C@H]2[C@H]1CC/C(COC(=O)NCc1cn(C)c3ccccc13)=C\CC[C@@]1(C)O[C@@H]21 | -48.5% (active) |
| COc1cc(NC(C)CCCN)c2nc(C)ccc2c1OC (stereo unspecified) | -12.2% (active) |
| COc1cccc(-c2cc(-c3ccc(Nc4nc(Nc5ccc(Cl)cc5)nc(Nc5ccc(Cl)cc5)n4)cc3)nc(N)c2C#N)c1 | 24.5% (inactive) |
| COc1ccc(-c2nc(-c3nc4cc(Cl)c(F)cc4[nH]3)c3ccccn23)cc1 | 46.4% (inactive) |
| COCCCN=C(N)c1ccc(NC(=O)c2ccc(C(=O)Nc3ccc(C(N)=NCCCOC)cc3)cc2)cc1 | 71.3% (inactive) |
| O=C(Cn1cc(CN2C(=O)c3ccccc3S2(=O)=O)nn1)Nc1ccc([N+](=O)[O-])cc1Cl | 94.6% (inactive) |
| COc1cc(-c2nn(-c3cccc(NC(=O)c4ccc(N5CCOCC5)c(C(F)(F)F)c4)c3)cc2-c2ccncc2)ccc1Cl | -8.08% (active) |
